Data taken from ChEMBL document CHEMBL2218924, “A broad activity screen in support of a chemogenomic map for kinase signalling research and drug discovery” (Biochem J, 2013).

Assays:
[1] = molecular target: Death-associated protein kinase 1 (Homo sapiens) (UniProt P53355); conditions: at 1 µM
[2] = molecular target: Death-associated protein kinase 1 (Homo sapiens) (UniProt P53355); conditions: at 10 µM
[3] = molecular target: Death-associated protein kinase 2 (Homo sapiens) (UniProt Q9UIK4); conditions: at 10 µM
[4] = molecular target: Death-associated protein kinase 2 (Homo sapiens) (UniProt Q9UIK4); conditions: at 1 µM
[5] = molecular target: T1, Serine/threonine-protein kinase DCLK2 (Homo sapiens) (UniProt Q8N568); conditions: at 1 µM
T1 sequence (whole entry): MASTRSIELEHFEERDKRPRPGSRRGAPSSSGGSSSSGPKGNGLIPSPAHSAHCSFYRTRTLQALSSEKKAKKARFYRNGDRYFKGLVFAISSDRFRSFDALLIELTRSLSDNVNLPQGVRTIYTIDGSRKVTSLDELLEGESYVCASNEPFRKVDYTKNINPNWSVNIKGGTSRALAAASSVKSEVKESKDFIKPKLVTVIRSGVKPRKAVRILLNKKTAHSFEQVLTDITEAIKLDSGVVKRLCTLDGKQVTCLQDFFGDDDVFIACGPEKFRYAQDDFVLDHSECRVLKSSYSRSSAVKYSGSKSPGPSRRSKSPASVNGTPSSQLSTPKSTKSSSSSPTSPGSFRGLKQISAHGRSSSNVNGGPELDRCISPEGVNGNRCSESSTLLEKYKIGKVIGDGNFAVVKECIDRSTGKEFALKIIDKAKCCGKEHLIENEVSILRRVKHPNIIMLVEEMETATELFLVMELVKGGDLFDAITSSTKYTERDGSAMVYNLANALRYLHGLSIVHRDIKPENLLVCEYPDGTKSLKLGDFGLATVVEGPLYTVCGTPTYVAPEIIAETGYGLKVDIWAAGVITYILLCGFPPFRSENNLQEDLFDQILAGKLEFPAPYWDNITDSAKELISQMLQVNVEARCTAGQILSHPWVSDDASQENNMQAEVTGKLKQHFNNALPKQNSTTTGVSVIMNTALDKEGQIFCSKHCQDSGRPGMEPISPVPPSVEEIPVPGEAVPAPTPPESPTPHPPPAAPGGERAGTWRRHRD

[6] = molecular target: T2, Discoidin domain-containing receptor 2 (Homo sapiens) (UniProt Q16832); conditions: at 1 µM
T2 sequence (whole entry): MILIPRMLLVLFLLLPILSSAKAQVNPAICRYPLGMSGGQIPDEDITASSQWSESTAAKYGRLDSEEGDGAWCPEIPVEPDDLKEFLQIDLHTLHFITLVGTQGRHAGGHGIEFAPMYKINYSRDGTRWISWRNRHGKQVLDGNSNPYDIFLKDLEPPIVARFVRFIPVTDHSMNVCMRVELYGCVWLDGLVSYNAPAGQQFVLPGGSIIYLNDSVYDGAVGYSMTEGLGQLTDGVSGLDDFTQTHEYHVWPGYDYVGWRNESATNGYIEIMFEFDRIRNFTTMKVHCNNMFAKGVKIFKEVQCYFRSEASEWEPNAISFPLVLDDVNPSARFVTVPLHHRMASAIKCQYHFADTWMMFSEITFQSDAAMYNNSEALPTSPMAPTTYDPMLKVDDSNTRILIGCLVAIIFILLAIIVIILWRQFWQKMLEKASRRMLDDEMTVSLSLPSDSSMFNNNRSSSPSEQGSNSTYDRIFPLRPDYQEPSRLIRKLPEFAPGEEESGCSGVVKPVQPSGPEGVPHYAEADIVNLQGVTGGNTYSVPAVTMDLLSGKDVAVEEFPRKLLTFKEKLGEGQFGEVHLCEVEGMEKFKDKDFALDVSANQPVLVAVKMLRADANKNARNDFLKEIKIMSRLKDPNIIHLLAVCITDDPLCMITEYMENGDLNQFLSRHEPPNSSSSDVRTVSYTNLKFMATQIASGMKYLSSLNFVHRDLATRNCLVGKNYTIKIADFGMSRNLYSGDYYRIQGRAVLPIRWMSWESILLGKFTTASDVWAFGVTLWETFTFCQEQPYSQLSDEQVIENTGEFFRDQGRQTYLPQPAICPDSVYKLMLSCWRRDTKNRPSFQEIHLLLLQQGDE

[7] = molecular target: T3, Myotonin-protein kinase (Homo sapiens) (UniProt Q09013); conditions: at 1 µM
T3 sequence (whole entry): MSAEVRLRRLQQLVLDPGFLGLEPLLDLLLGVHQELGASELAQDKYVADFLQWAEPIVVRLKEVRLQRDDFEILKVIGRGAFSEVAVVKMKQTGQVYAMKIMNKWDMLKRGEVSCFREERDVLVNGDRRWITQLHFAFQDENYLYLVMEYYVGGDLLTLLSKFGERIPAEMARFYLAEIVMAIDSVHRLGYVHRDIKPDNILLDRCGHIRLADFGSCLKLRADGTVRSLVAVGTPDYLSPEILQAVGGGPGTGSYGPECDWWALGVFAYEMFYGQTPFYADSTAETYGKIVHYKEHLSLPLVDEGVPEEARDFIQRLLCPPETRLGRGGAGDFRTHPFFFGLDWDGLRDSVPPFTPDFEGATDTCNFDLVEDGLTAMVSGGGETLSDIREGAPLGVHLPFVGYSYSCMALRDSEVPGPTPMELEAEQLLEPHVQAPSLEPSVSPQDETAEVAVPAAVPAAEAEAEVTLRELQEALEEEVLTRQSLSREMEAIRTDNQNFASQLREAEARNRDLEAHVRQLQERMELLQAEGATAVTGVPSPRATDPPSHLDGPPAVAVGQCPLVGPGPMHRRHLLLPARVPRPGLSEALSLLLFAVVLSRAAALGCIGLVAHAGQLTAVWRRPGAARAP

[8] = molecular target: T3, Myotonin-protein kinase (Homo sapiens); conditions: at 10 µM
[9] = molecular target: T1, Serine/threonine-protein kinase DCLK2 (Homo sapiens); conditions: at 10 µM
[10] = molecular target: T2, Discoidin domain-containing receptor 2 (Homo sapiens); conditions: at 10 µM

Chain of Death-associated protein kinase 1 (Homo sapiens) (P53355 whole entry, looked up): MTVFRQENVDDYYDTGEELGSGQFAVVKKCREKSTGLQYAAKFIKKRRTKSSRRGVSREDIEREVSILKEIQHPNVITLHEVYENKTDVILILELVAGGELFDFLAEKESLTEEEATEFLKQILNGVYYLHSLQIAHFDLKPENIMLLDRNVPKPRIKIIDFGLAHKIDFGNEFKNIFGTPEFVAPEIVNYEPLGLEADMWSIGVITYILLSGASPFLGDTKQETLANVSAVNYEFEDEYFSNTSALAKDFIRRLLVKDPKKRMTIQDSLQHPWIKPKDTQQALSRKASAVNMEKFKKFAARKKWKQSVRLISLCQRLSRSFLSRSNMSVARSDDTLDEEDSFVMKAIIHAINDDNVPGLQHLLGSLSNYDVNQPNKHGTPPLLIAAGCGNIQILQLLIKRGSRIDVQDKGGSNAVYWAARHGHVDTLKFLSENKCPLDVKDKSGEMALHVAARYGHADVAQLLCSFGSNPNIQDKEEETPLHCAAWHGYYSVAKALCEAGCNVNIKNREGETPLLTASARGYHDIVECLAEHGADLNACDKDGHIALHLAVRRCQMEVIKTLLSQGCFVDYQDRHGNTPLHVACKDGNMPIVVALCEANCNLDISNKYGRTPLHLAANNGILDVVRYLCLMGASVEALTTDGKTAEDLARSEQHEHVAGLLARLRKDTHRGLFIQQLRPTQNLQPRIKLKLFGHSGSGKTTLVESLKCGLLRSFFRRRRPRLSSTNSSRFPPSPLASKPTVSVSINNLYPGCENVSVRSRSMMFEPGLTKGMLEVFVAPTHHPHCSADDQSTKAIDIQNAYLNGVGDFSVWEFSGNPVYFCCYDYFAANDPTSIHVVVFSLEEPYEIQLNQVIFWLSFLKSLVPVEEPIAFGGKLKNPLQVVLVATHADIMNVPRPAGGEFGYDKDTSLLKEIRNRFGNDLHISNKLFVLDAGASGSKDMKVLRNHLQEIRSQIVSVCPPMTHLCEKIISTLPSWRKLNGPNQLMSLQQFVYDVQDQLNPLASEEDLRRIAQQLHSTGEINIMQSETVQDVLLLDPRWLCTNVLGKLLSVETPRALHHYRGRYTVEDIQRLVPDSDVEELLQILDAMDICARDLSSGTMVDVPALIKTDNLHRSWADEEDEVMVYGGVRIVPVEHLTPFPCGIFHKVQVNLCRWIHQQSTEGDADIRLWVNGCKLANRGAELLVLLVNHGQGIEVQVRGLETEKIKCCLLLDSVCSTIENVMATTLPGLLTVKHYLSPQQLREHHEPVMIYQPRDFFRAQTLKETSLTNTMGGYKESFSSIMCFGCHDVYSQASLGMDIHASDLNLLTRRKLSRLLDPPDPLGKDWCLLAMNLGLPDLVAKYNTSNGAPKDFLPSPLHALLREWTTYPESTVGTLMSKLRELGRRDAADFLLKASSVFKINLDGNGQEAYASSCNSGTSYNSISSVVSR
Chain of Death-associated protein kinase 2 (Homo sapiens) (Q9UIK4 whole entry, looked up): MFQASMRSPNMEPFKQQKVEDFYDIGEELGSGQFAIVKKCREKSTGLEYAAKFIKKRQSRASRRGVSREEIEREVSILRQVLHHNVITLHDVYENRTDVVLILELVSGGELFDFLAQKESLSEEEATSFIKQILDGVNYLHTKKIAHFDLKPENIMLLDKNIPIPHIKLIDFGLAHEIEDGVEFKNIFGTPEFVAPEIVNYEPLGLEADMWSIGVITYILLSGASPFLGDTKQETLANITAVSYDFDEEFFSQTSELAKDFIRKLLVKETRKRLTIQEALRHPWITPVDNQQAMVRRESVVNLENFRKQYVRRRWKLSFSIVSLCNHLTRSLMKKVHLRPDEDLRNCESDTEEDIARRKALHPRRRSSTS

Compound: COc1ccc2c(c1)/C(=C/c1cnc[nH]1)C(=O)N2
- residual activity [1]: 100%
- residual activity [2]: 97%
- residual activity [3]: 51%

Compound: O=C1Nc2cc(Br)ccc2/C1=C1/Nc2ccccc2/C1=N\O
- residual activity [1]: 80%

Compound: CC(C)(C)c1cc(C=C(C#N)C#N)cc(Br)c1O
- residual activity [1]: 101%
- residual activity [4]: 104%
- residual activity [3]: 103%
- residual activity [5]: 109%
- residual activity [6]: 115%
- residual activity [7]: 98%
- residual activity [8]: 107%

Compound: CSc1nc(-c2ccc(F)cc2)c(-c2ccnc(NC(C)c3ccccc3)c2)[nH]1 (stereo not drawn)
- residual activity [1]: 91%

Compound: CCCC(=O)Oc1ccc2[nH]c(C(=O)c3cc4ccccc4[nH]3)cc2c1
- residual activity [1]: 83%

Compound: COC(=O)[C@@]1(O)C[C@H]2O[C@]1(C)n1c3ccccc3c3c4c(c5c6ccccc6n2c5c31)C(=O)NC4
- residual activity [1]: 48%
- residual activity [2]: 10%
- residual activity [4]: 12%
- residual activity [3]: -3%
- residual activity [5]: 75%
- residual activity [9]: 41%
- residual activity [6]: 56%
- residual activity [10]: 17%
- residual activity [7]: 116%
- residual activity [8]: 65%

Compound: CNc1cc2c(Nc3cccc(Br)c3)ncnc2cn1
- residual activity [1]: 97%

Compound: O=C1NC(=O)c2c1c1c3ccccc3n3c1c1c2c2ccccc2n1C1CCC3O1
- residual activity [1]: 49%
- residual activity [2]: 60%
- residual activity [4]: 54%
- residual activity [3]: 20%
- residual activity [6]: 77%
- residual activity [10]: 81%

Compound: Cn1sc(=O)n(Cc2ccccc2)c1=O
- residual activity [1]: 80%

Compound: Fc1ccc(-c2nc3n(c2-c2ccncc2)CCS3)cc1
- residual activity [1]: 85%

Compound: N/C(=N\[N+](=O)[O-])N/N=C\c1ccc(-c2cccc([N+](=O)[O-])c2)o1
- residual activity [1]: 93%
- residual activity [2]: 89%
- residual activity [6]: 100%
- residual activity [10]: 99%
- residual activity [7]: 98%
- residual activity [8]: 84%

Compound: CCn1cnc2c(Nc3cccc(Cl)c3)nc(N[C@@H]3CCCC[C@@H]3N)nc21
- residual activity [1]: 96%
- residual activity [2]: 85%
- residual activity [4]: 92%
- residual activity [3]: 76%
- residual activity [5]: 124%
- residual activity [9]: 67%
- residual activity [10]: 78%
- residual activity [7]: 123%
- residual activity [8]: 80%

Compound: Nc1nc(Nc2ccc(S(N)(=O)=O)cc2)nn1C(=O)c1c(F)cccc1F
- residual activity [1]: 97%

Compound: O=C1c2ccccc2-c2nc3nnnn3nc21
- residual activity [4]: 101%
- residual activity [3]: 114%
- residual activity [7]: 127%
- residual activity [8]: 148%

Compound: c1cc(-c2cnn3cc(-c4ccc(OCCN5CCCCC5)cc4)cnc23)ccn1
- residual activity [1]: 76%
- residual activity [2]: 84%
- residual activity [5]: 124%
- residual activity [9]: 76%
- residual activity [10]: 69%
- residual activity [8]: 80%

Compound: NC(=O)Nc1sc(-c2ccc(F)cc2)cc1C(N)=O
- residual activity [1]: 83%

Compound: O=c1[nH]c2ccccc2n1C1CCN(Cc2ccc(-c3nc4cc5[nH]cnc5cc4nc3-c3ccccc3)cc2)CC1
- residual activity [1]: 93%
- residual activity [2]: 95%
- residual activity [4]: 98%
- residual activity [3]: 78%
- residual activity [5]: 87%
- residual activity [9]: 98%
- residual activity [6]: 109%
- residual activity [10]: 85%
- residual activity [7]: 133%
- residual activity [8]: 143%

Compound: O=C(c1ccccc1)c1ccc(N2CCOCC2)cc1O
- residual activity [1]: 97%

Compound: C[S+]([O-])c1ccc(-c2nc(-c3ccc(F)cc3)c(-c3ccncc3)[nH]2)cc1 (stereo not drawn)
- residual activity [1]: 85%
- residual activity [2]: 84%
- residual activity [4]: 90%
- residual activity [3]: 103%
- residual activity [5]: 132%
- residual activity [9]: 111%
- residual activity [6]: 94%
- residual activity [10]: 46%
- residual activity [7]: 122%
- residual activity [8]: 102%

Compound: COc1ccc2c(c[n+](C)c3c4cc5c(cc4ccc23)OCO5)c1OC
- residual activity [1]: 94%
- residual activity [2]: 71%
- residual activity [4]: 99%
- residual activity [3]: 91%
- residual activity [5]: 98%
- residual activity [9]: 90%
- residual activity [7]: 111%
- residual activity [8]: 126%

Compound: CN(C)CCCn1cc(C2=C(c3c[nH]c4ccccc34)C(=O)NC2=O)c2ccccc21
- residual activity [1]: 106%

Compound: COc1cc(OC)c(/C=C2\C(=O)Nc3ccccc32)c(OC)c1
- residual activity [1]: 84%
- residual activity [2]: 81%
- residual activity [4]: 100%
- residual activity [3]: 95%
- residual activity [6]: 97%
- residual activity [10]: 90%

Compound: O=C1Nc2ccc(Cl)cc2/C1=C/c1cc(Cl)c(O)c(Cl)c1
- residual activity [1]: 79%

Compound: CC(C)[C@H](CO)Nc1nc(Nc2cccc(Cl)c2)c2ncn(C(C)C)c2n1
- residual activity [1]: 87%
- residual activity [5]: 128%
- residual activity [9]: 139%
- residual activity [6]: 91%
- residual activity [10]: 92%
- residual activity [7]: 98%
- residual activity [8]: 89%

Compound: CCOc1cc2ncnc(Nc3cccc(Br)c3)c2cc1OCC
- residual activity [1]: 83%

Compound: CC(C)[C@H](CO)Nc1nc(Nc2cc(N)cc(Cl)c2)c2ncn(C(C)C)c2n1
- residual activity [1]: 92%

Compound: CC(=O)c1ccc(N2CCOCC2)cc1O
- residual activity [1]: 111%

Compound: COc1cc2ncnc(Nc3ccc(OCc4ccccc4)cc3)c2cc1OC
- residual activity [1]: 94%
- residual activity [2]: 100%
- residual activity [4]: 104%
- residual activity [3]: 112%
- residual activity [5]: 89%
- residual activity [9]: 112%
- residual activity [6]: 108%
- residual activity [10]: 93%
- residual activity [7]: 105%
- residual activity [8]: 103%

Compound: O=[N+]([O-])/C=C/c1ccc2c(c1)OCO2
- residual activity [1]: 85%
- residual activity [2]: 90%
- residual activity [4]: 95%
- residual activity [3]: 127%
- residual activity [5]: 63%
- residual activity [9]: 68%
- residual activity [6]: 100%
- residual activity [10]: 97%
- residual activity [7]: 137%
- residual activity [8]: 134%

Compound: CCc1nc(-c2ccc(OC)cc2)[nH]c1-c1ccncc1
- residual activity [1]: 101%
- residual activity [2]: 100%

Compound: O=C1Nc2ccc3ncsc3c2/C1=C/c1c[nH]cn1
- residual activity [1]: 85%
- residual activity [2]: 63%
- residual activity [4]: 71%
- residual activity [3]: 32%
- residual activity [5]: 55%
- residual activity [9]: 17%
- residual activity [6]: 113%
- residual activity [10]: 82%
- residual activity [7]: 120%
- residual activity [8]: 105%
